Source: PubChem (The Scripps Research Institute Molecular Screening Center)
TLR4-MyD88 BLA: TLR4-MyD88 interaction inhibition in cells; hit rate 0.18% among 200,000; O00206+Q99836; inhibition, % at 8.4 µM; HeLa CL3-4 TLR4/MyD88 BLA complementation, FRET ratio; in the data active means inhibition above about 25%;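 further: 0% = vehicle and 100% = reference inhibitor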
ABHD5 PLIN5 PPI: inhibitors of human ABHD5-perilipin-5 interaction | hit rate 0.78% among 360,000 | inhibition, % at 4 µM | Split G. princeps luciferase complementation, luminescence, 4 h | Q00G26+Q8WTS1;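 active means inhibition above the mean inhibition across every tested compound plus 3 SD, cut at about 22% in these data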;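 further: 0% = DMSO only wells and the 100% control is not disclosed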
TLR9-MyD88 inh: TLR9-MyD88 interaction inhibition. Q9NR96+Q99836. CHO BLA complementation TLR9-MyD88, CCF4 FRET ratio. inhibition, % at 4.98 µM. hit rate 0.21% among 340,000;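 active means inhibition above the mean over all tested compounds plus 3 SD, cut at about 21% in these data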;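 further: 0% = DMSO only wells and 100% = clavulanate BLA inhibitor control wells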
NOD2 RIPK2 PPI: blocks binding of human NOD2 to RIPK2; inhibition, % at 4.98 µM; AID 624267; O43353; CHO BLA complementation NOD2-RIPK2, CCF4 ratio; hit rate 0.38% among 360,000; in the data active means inhibition above about 21%;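 further: 0% = vehicle only and 100% = reference blocker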
An asterisk follows results filed as active; nt = no result given. Shown are actives, neighbours in structure and some others; about 1.2% of the full set was active somewhere.

SMILES	TLR4-MyD88 BLA	ABHD5 PLIN5 PPI	TLR9-MyD88 inh	NOD2 RIPK2 PPI
O=C(NCc1ccccc1)c1ccc2nc(-c3ccco3)c(-c3ccco3)nc2c1	-4	24*	1	8
CCCC[C@@H]1Cc2[nH][nH]c(=O)c2[C@@H](c2ccc(Cl)cc2)O1	nt	23*	nt	-4
CCN(Cc1ccncc1)C(=O)c1ccc(C)c(S(=O)(=O)N2CCCCC2)c1	nt	2	2	-3
C#CCOCCOCCOCCNc1nc(N2CCN(C(=O)CCCCCCCCCCNC(=O)[C@H](CCCCN)n3cc(CCCC(=O)O)nn3)CC2)nc(N2CCN(C(=O)CCCCCCCCCCNC(=O)[C@H](CCCN=C(N)N)n3cc(C[C@@H](C)CC)nn3)CC2)n1	nt	45*	-2	10
OCc1ccccc1SSc1ccccc1CO	nt	48*	nt	0
CC1(C)Oc2c(ccc(O)c2CN2CCOCC2)C2=C1CCCC2	nt	-1	2	13
CCN1/C(=C/c2ccc3cc(C)ccc3[n+]2CC)Sc2ccccc21	16	23*	4	17
CCCC[C@@H]1Cc2[nH][nH]c(=O)c2[C@H](c2ccc(C(C)C)cc2)O1	nt	23*	nt	-4
CN(C)CCN(C(=O)c1ccco1)c1nc2cc3c(cc2s1)OCCO3	nt	0	-12	-2
CCCCC1CCC(C(=O)N(CCCC)c2c(N)n(CCCC)c(=O)[nH]c2=O)CC1 (stereo not drawn)	nt	-5	4	0
O=c1c2ccccc2sn1-c1cc(S(=O)(=O)N2CCOCC2)ccc1N1CCOCC1	-11	97*	6	1
Cc1[nH]c(C)c(S(=O)(=O)N2CCN(c3cccc(Cl)c3)CC2)c1C(=O)N1CCCC1	nt	7	-24	6
O=[N+]([O-])c1ccc(NC(=S)NCC(c2cccnc2)N2CCOCC2)cc1 (stereo not drawn)	3	0	3	-11
O=C(Cn1c(=O)n(Cc2ccco2)c(=O)c2c3c(sc21)CCCCC3)Nc1ccccc1	15	66*	4	11
Oc1ccc2ccccc2c1CNc1cnc2ccccc2c1	2	22*	-12	-3
CC(C)NC(=O)c1ccc(CN2CCc3ccccc3C2)cc1	nt	0	6	11
CC(C)(C)NC(=O)C(c1cc2ccccc2o1)n1c(-c2ccc(-c3ccccc3)cc2)nc2ccccc21 (stereo not drawn)	nt	2	nt	-8
Cc1nnsc1S(=O)c1ccc(Cl)cc1 (stereo not drawn)	nt	5	3	-6
OC(c1ccc(F)cc1)c1ncc(-c2cccc3ccccc23)[nH]1 (stereo not drawn)	nt	0	nt	5
c1ccc(C[n+]2csc3ccccc32)cc1	1	14	2	-1
COc1ccc(C(=O)/C=C/c2ccc(N3CCCCC3)c([N+](=O)[O-])c2)cc1	4	17	8	-4
Cc1noc(/C=C/c2ccco2)c1S(=O)(=O)N1CCC(C(=O)N2CCc3ccccc3C2)CC1	-14	22*	-5	1
COC(=O)N/N=C/c1cc(Br)ccc1O	-13	3	-4	3
C#CCOCCOCCOCCNc1nc(N2CCN(C(=O)CCCCCCCCCCNC(=O)[C@H]([C@@H](C)CC)n3cc(CCCCCN)nn3)CC2)nc(N2CCN(C(=O)CCCCCCCCCCNC(=O)[C@@H]([C@H](C)O)n3cc(C)nn3)CC2)n1	nt	41*	3	37*
O=C1OC(c2ccccc2)=N/C1=C\C=C\c1ccccc1[N+](=O)[O-]	-8	1	-1	-14
SMILES	TLR4-MyD88 BLA	ABHD5 PLIN5 PPI	TLR9-MyD88 inh	NOD2 RIPK2 PPI
O=C(c1cccc(F)c1)N1CCN(S(=O)(=O)c2ccccc2)CC1	-7	0	5	-7
Cc1cc(N/N=C/c2cccc(Cl)c2)nc(NCc2ccccc2)n1	-1	-4	-12	-8
O=C(Cn1c2[n+](c3ccc(C(F)(F)F)cc31)CCCCC2)Nc1ccc(Br)cc1	4	96*	1	-6
CCc1cccc(CC)c1N1C(=O)COCC1=O	nt	-2	-7	-2
CCc1cccc(C)c1NC(=O)COC(=O)c1c2c(nc3ccccc13)/C(=C\c1cccs1)CCC2	-10	6	-9	1
Cc1cc(=O)oc2c(C(=O)/C=C/c3ccccc3)c(O)ccc12	1	8	-4	-22
O=C(COC(=O)CNC(=O)c1ccccc1)NC12CC3CC(CC(C3)C1)C2	nt	-11	0	12
